# An excerpt weighted towards active compounds, which were near 5.8% of everything screened.
# TRPV1 agonist: human TRPV1 agonism; 0.19% of 320,000 active; AID 540275; TRPV1-expressing cells, Fluo-8 calcium influx, agonist mode; activation, % at 8.33 µM; in the data active = activation above about 80%; inconclusive = between about 30% and that limit
#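 TRPV1-expressing cells were cultured overnight at 35.5C and loaded with Fluo-8 calcium dye for 40 to 90 min at room temperature. After a 10 s baseline, compound was added and calcium influx was read kinetically for 3 min (ex 480/em 520 nm).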
# uPA surface inh: blocks generation of uPA at the cell surface; cell surface uPA generation assay, qHTS; Potency, µM (series often up to 38.3 µM), usual class: inhibitors; 0.31% of 330,000 active; AID 540303; active = well fitted inhibition curve with a large enough effect; inconclusive = small, poorly fitted or top-dose-only effect; inactive = no such curve, though single readings can be large or run the other way; tested in mouse RAW 264.7 cells; note: nearly all actives have a fitted effect of over 55% in size
# TRPV1 PAM: potentiators of human vanilloid receptor 1 (TRPV1); Q8NER1; TRPV1-expressing cells, Fluo-8 calcium influx, capsaicin EC20 potentiation; potentiation, % at 8.33 µM; 0.02% of 320,000 active; AID 540277; in the data active = potentiation above about 80%; inconclusive = between about 30% and that limit
#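 TRPV1-expressing cells were cultured overnight at 35.5C and loaded with Fluo-8 calcium dye for 40 to 90 min at room temperature. After a 10 s baseline, compound was added and calcium influx was read kinetically for 3 min (ex 480/em 520 nm).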
# RORg inh: ROR gamma (mouse) transcription inhibition; P51450; Drosophila S2 Gal4-RORgamma UAS-luciferase reporter, 20 h; Potency, µM (doses to about 53.6 µM), most hits filed as inhibitors; 5.4% of 310,000 active; note: nearly all actives have a fitted effect of over 60% in size
#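 Drosophila S2 cells stably expressing Gal4-DBD/mouse RORγ fusion under metallothionein promoter plus UAS-luciferase; compound 1 h, then 700 uM CuSO4 induction for 20 h at ambient temperature; inhibition read as reduced luminescence.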
# VP16 counter: inhibits Gal4-VP16 luciferase reporter, ROR gamma counter-screen; Drosophila S2 Gal4-VP16 UAS-luciferase, luminescence, 20 h; Potency, µM (top dose mostly 53.6 µM), most hits filed as inhibitors; 3.5% of 310,000 active; AID 2546;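 note: Gal4-VP16 expression switched on by copper sulfate through the metallothionein promoter; nearly all actives have a fitted effect of over 50% in size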
# Hits are given with their value; – = inactive; ? = inconclusive; · = no result shown; [ ] = another dose, or the depositor's remark. Unless noted, calls come from the whole dose curve; as a rule, active = well fitted curve in the direction sought with a large enough effect; inconclusive = small, poorly fitted or top-dose-only effect, or another doubt; inactive = no such curve, though single readings can be large; an effect the other way counts as inactive or inconclusive.
SMILES,TRPV1 agonist,uPA surface inh,TRPV1 PAM,RORg inh,VP16 counter
Cc1cc(Br)ccc1NC(=O)CNC(=O)CN(C)Cc1nc2ccccc2c(=O)[nH]1,–,–,–,13µM,–
O=C(c1ccncc1)N1N=C2CCCCCC2C1(O)C(F)(F)F (stereo not drawn),–,–,–,–,–
Cc1cc([N+](=O)[O-])ccc1NC(=S)NC(=O)C(c1ccccc1)c1ccccc1,–,–,–,7.94µM,10µM
O=S(=O)(Nc1ccc(C(F)(F)F)cn1)c1ccccc1,–,–,–,–,–
COC(=O)N[C@@H](c1cccc(C)c1)C(C(C)=O)C(=O)OC (stereo partly drawn),·,·,·,–,–
Cc1ccc(C)c(-n2c(Cc3cccs3)n[nH]c2=S)c1,–,–,–,7.1µM,3.2µM
Cc1snc(SCC(=O)N/N=C(\N)COc2cccc(C(F)(F)F)c2)c1C#N,–,–,–,5µM,6.3µM
CCSc1nc(-c2cccnc2)ccc1C#N,–,–,–,–,–
CCCc1ccc(C(=O)O/N=C(\N)c2ccccn2)cc1,–,–,–,13µM,11µM
Cc1ccccc1NS(=O)(=O)c1ccc(NC(=O)N2CCCCC2)cc1,–,–,–,·,·
COc1ccc(C2CC(c3ccccc3)Oc3cc(OC)c(OC)c(OC)c32)cc1 (stereo not drawn),·,·,·,–,–
CCOc1ccc(S(=O)(=O)N(CC(=O)NC2CCCC2)c2ccc(F)cc2)cc1,·,–,·,·,·
O=C(CCC1CCCCC1)NCCN1C2=NC[C@@H](Cc3ccccc3)N2C[C@H]1Cc1ccc(O)cc1,–,–,–,10µM,8.9µM
Cc1cccc(Nc2nc(-c3ccc(O)c(O)c3)cs2)n1,–,–,–,4.5µM,5.6µM
COc1ccccc1NC(=O)CN(Cc1ccccc1)S(C)(=O)=O,–,–,?,–,–
CSc1nc2oc3c(c2c2nncn12)CC(C)(C)SC3,–,–,–,–,12.6µM
Cc1ccc(Nc2c(-c3ccccn3)nc3ccc(C)cn23)cc1,?,6.3µM,–,13µM,?
O=C(O)CC1=C(c2ccc(F)cc2)CCC1=O,–,–,–,–,–
O=C(Nc1ccc(S(=O)(=O)N2CCCCC2)cc1)c1ccc(CN2CCc3ccccc3C2)cc1,–,–,–,?,4.5µM
C=C(C(=O)c1ccccc1)C(c1ccccc1)C(C)C(=O)c1ccccc1 (stereo not drawn),–,–,–,2.82µM,15.8µM
Cc1cc(C)nc(-n2nc(C)cc2Nc2ccccc2)n1,?,–,–,0.11µM,0.22µM
Cc1cc(C)cc(C(=O)/C=C2\NC(=O)CS2)c1,–,–,–,4µM,5.6µM
O=C(c1ccccc1)c1nc[nH]c1C(=O)Nc1ccccn1,–,–,–,13µM,18µM
O=C(CCNc1ccc(Br)cc1)c1cccc([N+](=O)[O-])c1,–,–,–,?,–
Cc1c(N=Nc2ccc(O)cc2)c(=O)n(-c2ccccc2)n1C,–,–,–,–,–
SMILES,TRPV1 agonist,uPA surface inh,TRPV1 PAM,RORg inh,VP16 counter
O=C1CSC(=S)N1/N=C/c1ccc(C(F)(F)F)cc1,–,–,–,?,–
COC(=O)N1CCC2(CC1)CN(c1ccccc1)C2,·,·,·,–,–
S=C(NCCc1ccccc1)Nc1c(Cl)cccc1Cl,–,–,–,12.6µM,–
Cc1ccc(OCCCn2ccnc2)c(Br)c1,–,–,–,?,?
Cc1nc2[nH]c(=S)[nH]c2cc1Br,–,–,–,11µM,–
O=C(C[C@@H]1C/C=C\C[C@@H](Cc2ccc(F)cc2)C(=O)OCCNC1=O)NCCO,·,–,·,·,·
Cc1cc(C(=O)CCl)c(C)n1CCc1ccccc1,–,–,–,–,–
CCOc1ccc(NC(=S)N2CCN(CCN3C(=O)c4cccc5cccc(c45)C3=O)CC2)cc1,–,–,–,–,–
CCOC(=O)c1sc(N2N=C(C)C(N=Nc3cccc(C)c3)C2=O)nc1C (stereo not drawn),–,–,–,11µM,?
Oc1ccccc1N=Cc1c(O)ccc2ccccc12,97,–,–,8.9µM,?
CCOc1ncccc1C(=O)OCC(=O)Nc1ccc2c(c1)OCCO2,–,?,–,·,·
Cc1[nH]c2ccccc2c1C(=O)C(C)OC(=O)c1ccccc1NCCO (stereo not drawn),–,–,–,·,·
CCc1cccc(CC)c1-n1c(-c2cccnc2)n[nH]c1=S,–,–,?,3.5µM,16µM
COc1cccc(CNC2CCCC2)c1,–,·,–,–,–
CC1=NN(c2nc(-c3ccc(C)cc3)cs2)C(=O)C1N=Nc1cccc(C)c1 (stereo not drawn),–,–,–,7.1µM,?
CN1CCN(C(=O)c2ccc3c(=O)n(CCc4ccccc4)c(=S)[nH]c3c2)CC1,·,–,·,·,·
Cc1cc(NC(=O)CCC(=O)N(CC(=O)NC2CCCC2)c2ccc(C(C)C)cc2)no1,–,–,–,–,–
Cn1c(O)c(/C=N/NC(=O)c2cc3ccccc3cc2O)c2ccccc21,–,–,–,7.94µM,?
COc1cccc(/C=C/C2=CC(C)(C)NC(=S)N2)c1,–,–,–,1.3µM,5µM
Cc1cc(C)n(-c2nc3ccccc3[nH]c2=O)n1,–,–,?,–,–
O=C(Nc1ncccc1O)c1ccc2c(c1)OCCO2,–,–,–,·,·
CN(C)C(=O)c1ccc2c(c1[N+](=O)[O-])C(=O)c1ccccc1C2=O,–,–,–,2.2µM,3.5µM
CCC(Cc1ccccc1)OC(=O)c1ccccc1C(=O)O (stereo not drawn),·,–,·,·,·
COc1ccc(-n2c(=S)[nH]c3cc(C(=O)N4CCN(c5ccccc5)CC4)ccc3c2=O)cc1,–,–,–,10µM,?
C=C1c2cccc(C(F)(F)F)c2O[C@H](C(=O)OCC)[C@@H]1CCCCCC,·,·,·,–,–
SMILES,TRPV1 agonist,uPA surface inh,TRPV1 PAM,RORg inh,VP16 counter
CCC(=O)N1CCN(c2ccc(NC(=S)NC(=O)c3cc4ccccc4o3)cc2)CC1,–,–,–,13µM,4µM
Cc1ccc(-n2c(C)cc(C(=O)COC(=O)c3ccc[nH]c3=O)c2C)cc1C,–,–,–,–,0.02µM
Cc1cccc(NC(=S)NNC(=O)CCn2cc(C)cn2)c1,–,–,–,0.112µM,1µM
COc1ccc(/C=N/NC(=O)c2nc(-c3ccccc3)n(-c3ccccc3)n2)c(O)c1,–,–,–,2.2µM,6.3µM
Cc1ccc(C(=O)NC(=S)NNC(=O)CCN2CCOCC2)cc1,–,–,–,11.2µM,–
COc1ccc(C2C3=C(CCCC3=O)Nc3nc(C(F)(F)F)nn32)c(OC)c1OC (stereo not drawn),–,–,–,–,–
Cc1cc(Br)cc(/C=N/NC(=O)c2ccc3c(c2)OCO3)c1O,–,?,–,2.51µM,3.55µM
NC(=O)c1sc2cc(C(F)(F)F)cnc2c1-c1cccs1,–,–,–,–,–
COc1ccc(Cl)cc1N1C(=O)CC(Sc2ccccc2N)C1=O (stereo not drawn),–,–,–,–,–
Cc1ccc(-c2nnc(N3CCCCC3)c3ccccc23)cc1S(=O)(=O)N1CCN(C)CC1,–,–,–,–,?
CC1=NN(C2=NS(=O)(=O)c3ccccc32)C(C)(O)C1 (stereo not drawn),–,–,?,1.3µM,3.5µM
